Assay [1] concerns the target Serine/threonine-protein kinase PLK3 (Homo sapiens) (UniProt Q9H4B4). The conditions noted are these: at 1 µM.
Assay [2] has the same target. The conditions noted are these: at 10 µM.
Assay [3] concerns the target Protein-tyrosine kinase 2-beta (Homo sapiens) (UniProt Q14289). The note with it: at 1 µM.
Assay [4] has the same target. The conditions noted are these: at 10 µM.
Assay [5] concerns the target Receptor-interacting serine/threonine-protein kinase 2 (Homo sapiens) (UniProt O43353). The note with it: at 1 µM.
Assay [6] has the same target. The conditions noted are these: at 10 µM.
Assay [7] has as its target Rho-associated protein kinase 1 (Homo sapiens) (UniProt Q13464). The conditions noted are these: at 1 µM.
For assay [8] the target is unchanged. The note with it: at 10 µM.
Assay [9] addresses Rho-associated protein kinase 2 (Homo sapiens) (UniProt O75116). The conditions noted are these: at 1 µM.
The target is the same in assay [10]. The note with it: at 10 µM.
Assay [11] has as its target Proto-oncogene tyrosine-protein kinase receptor Ret (Homo sapiens) (UniProt P07949). The note with it: at 1 µM.
For assay [12] the target is unchanged. The conditions noted are these: at 10 µM.
The target in assay [13] is Macrophage-stimulating protein receptor (Homo sapiens) (UniProt Q04912). The note with it: at 1 µM.
Sequence of Macrophage-stimulating protein receptor (Homo sapiens) (Q04912 25-304 limits assumed): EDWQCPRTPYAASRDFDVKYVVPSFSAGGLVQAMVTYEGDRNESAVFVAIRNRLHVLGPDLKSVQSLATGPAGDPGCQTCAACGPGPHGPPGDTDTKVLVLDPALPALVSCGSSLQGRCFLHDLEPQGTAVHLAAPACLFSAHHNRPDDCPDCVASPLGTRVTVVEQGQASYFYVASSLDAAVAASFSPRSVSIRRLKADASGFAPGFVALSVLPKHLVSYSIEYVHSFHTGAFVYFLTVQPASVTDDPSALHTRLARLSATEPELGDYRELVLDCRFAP
Sequence of Macrophage-stimulating protein receptor (Homo sapiens) (Q04912 310-1400 limits assumed): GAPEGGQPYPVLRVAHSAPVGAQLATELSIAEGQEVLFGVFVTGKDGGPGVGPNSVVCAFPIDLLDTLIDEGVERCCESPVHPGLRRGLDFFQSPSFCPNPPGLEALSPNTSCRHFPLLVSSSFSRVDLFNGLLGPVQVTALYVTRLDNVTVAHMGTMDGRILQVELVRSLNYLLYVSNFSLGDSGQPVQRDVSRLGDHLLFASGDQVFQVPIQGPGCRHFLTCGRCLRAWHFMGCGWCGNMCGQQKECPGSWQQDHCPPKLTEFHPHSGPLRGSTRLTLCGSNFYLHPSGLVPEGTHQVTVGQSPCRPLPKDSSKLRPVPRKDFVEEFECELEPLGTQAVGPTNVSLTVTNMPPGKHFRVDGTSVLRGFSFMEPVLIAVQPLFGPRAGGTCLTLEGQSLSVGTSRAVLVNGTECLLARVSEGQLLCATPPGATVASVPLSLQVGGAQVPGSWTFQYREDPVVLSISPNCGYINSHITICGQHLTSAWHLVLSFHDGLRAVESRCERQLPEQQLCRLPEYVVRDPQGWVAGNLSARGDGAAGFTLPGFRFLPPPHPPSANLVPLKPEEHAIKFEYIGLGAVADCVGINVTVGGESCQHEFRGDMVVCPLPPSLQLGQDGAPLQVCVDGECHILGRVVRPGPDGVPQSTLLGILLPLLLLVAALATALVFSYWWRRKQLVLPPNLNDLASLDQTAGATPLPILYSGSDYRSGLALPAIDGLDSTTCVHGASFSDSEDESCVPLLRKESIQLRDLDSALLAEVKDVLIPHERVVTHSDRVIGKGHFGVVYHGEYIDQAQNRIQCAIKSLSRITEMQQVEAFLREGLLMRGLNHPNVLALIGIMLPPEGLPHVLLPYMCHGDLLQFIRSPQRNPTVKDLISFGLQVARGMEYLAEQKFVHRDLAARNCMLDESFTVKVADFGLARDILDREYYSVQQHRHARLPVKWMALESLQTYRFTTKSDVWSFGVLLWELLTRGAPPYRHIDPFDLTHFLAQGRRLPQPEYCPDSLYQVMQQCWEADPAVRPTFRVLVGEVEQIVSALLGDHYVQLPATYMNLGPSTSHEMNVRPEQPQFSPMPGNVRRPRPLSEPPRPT
For assay [14] the target is unchanged. The conditions noted are these: at 10 µM.
Assay [15] concerns the target Proto-oncogene tyrosine-protein kinase ROS (Homo sapiens) (UniProt P08922). The conditions noted are these: at 1 µM.
The target is the same in assay [16]. The note with it: at 10 µM.
Assay [17] addresses T1, Tyrosine-protein kinase receptor TYRO3 (Homo sapiens) (UniProt Q06418).
T1 sequence (whole entry): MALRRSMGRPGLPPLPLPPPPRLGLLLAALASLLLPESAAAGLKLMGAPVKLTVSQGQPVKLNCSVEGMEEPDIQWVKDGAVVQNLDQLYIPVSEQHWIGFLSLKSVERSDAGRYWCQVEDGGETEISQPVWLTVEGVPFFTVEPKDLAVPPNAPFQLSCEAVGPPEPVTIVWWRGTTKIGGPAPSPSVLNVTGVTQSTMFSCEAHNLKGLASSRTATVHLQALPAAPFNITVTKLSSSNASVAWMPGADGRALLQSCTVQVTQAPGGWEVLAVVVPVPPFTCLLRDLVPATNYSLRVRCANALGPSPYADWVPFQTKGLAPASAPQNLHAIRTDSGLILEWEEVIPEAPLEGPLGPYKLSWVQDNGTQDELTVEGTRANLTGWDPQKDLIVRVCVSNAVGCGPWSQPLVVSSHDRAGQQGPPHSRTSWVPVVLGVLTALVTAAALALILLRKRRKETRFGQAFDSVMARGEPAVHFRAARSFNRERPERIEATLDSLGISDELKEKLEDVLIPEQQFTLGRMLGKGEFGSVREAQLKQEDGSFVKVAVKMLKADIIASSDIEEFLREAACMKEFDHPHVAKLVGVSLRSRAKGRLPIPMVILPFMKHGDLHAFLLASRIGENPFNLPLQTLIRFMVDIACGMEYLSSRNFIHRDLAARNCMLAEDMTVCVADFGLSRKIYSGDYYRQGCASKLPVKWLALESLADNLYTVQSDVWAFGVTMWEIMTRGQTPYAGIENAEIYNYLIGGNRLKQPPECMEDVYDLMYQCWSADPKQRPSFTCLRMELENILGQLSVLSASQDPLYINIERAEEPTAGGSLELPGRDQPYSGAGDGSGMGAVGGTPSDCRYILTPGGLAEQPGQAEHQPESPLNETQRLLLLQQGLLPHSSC
The note with it: at 1 µM.

For assay [18], the target named is T1, Tyrosine-protein kinase receptor TYRO3 (Homo sapiens). The conditions noted are these: at 10 µM.
Assay [19] addresses T2, cAMP-dependent protein kinase catalytic subunit PRKX (Homo sapiens) (UniProt P51817).
T2 sequence (whole entry): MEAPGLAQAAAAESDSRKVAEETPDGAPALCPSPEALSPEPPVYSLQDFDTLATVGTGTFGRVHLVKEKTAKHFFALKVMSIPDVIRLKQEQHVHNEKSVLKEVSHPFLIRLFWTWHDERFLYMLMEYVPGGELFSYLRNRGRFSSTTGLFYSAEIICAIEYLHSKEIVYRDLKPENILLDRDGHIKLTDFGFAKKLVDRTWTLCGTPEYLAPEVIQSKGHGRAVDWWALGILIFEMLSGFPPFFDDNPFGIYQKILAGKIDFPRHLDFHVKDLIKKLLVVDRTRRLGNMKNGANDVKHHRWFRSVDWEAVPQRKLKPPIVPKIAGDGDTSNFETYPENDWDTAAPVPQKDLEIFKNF
The note with it: at 1 µM.

For assay [20], the target named is T2, cAMP-dependent protein kinase catalytic subunit PRKX (Homo sapiens). The conditions noted are these: at 10 µM.

Molecules are shown by their SMILES.

Sequence of Rho-associated protein kinase 2 (Homo sapiens) (O75116 whole entry, looked up): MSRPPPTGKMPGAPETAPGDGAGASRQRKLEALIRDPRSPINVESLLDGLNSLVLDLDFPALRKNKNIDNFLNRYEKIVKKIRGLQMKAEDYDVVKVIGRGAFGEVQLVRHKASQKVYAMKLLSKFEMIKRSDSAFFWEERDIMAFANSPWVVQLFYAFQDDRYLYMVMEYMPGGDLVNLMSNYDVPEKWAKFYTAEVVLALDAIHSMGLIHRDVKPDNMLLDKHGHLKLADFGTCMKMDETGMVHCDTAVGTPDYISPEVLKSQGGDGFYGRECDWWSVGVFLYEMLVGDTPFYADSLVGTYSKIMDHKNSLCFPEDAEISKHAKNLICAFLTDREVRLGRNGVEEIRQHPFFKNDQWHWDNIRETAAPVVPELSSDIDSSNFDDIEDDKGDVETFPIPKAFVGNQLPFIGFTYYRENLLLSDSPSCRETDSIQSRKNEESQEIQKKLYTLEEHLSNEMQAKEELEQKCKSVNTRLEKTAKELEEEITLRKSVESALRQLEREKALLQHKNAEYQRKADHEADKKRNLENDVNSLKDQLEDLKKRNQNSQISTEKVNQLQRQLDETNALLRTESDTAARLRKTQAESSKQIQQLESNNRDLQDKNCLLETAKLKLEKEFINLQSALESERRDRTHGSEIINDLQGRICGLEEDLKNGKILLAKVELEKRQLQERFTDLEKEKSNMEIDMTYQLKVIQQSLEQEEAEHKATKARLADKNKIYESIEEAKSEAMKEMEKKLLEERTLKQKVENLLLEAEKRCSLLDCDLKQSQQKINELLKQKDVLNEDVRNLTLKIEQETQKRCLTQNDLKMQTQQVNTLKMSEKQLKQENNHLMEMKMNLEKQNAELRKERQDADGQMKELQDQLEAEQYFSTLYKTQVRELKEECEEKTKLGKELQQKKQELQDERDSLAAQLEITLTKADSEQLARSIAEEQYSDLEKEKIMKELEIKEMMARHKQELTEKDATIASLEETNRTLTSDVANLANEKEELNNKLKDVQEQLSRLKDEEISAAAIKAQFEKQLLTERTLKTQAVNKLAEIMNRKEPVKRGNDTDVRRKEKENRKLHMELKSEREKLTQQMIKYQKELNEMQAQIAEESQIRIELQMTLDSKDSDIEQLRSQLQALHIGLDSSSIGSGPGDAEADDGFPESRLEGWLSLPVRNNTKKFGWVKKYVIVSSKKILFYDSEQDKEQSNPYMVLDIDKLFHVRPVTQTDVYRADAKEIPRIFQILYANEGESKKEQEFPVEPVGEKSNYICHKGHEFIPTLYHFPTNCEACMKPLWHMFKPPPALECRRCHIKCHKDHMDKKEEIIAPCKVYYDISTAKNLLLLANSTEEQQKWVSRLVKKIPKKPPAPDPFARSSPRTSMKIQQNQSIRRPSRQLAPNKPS
Sequence of Serine/threonine-protein kinase PLK3 (Homo sapiens) (Q9H4B4 whole entry, looked up): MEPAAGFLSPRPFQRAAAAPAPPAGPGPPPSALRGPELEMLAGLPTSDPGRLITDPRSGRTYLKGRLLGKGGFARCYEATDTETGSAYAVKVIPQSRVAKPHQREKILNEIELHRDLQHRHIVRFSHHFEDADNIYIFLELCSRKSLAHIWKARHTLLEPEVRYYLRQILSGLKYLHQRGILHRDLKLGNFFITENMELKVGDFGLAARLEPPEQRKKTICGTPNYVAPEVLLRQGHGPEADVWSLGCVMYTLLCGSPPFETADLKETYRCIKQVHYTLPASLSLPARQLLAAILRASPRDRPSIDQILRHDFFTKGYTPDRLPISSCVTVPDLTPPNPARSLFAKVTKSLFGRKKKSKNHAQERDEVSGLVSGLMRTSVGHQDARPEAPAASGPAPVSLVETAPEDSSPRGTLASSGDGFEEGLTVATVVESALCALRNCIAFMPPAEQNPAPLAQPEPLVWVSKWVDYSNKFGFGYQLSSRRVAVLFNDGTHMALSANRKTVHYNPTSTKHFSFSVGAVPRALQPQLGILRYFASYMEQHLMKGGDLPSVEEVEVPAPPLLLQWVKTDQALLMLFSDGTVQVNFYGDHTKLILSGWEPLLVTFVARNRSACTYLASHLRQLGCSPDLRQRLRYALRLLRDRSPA
Sequence of Rho-associated protein kinase 1 (Homo sapiens) (Q13464 2-1354 limits assumed): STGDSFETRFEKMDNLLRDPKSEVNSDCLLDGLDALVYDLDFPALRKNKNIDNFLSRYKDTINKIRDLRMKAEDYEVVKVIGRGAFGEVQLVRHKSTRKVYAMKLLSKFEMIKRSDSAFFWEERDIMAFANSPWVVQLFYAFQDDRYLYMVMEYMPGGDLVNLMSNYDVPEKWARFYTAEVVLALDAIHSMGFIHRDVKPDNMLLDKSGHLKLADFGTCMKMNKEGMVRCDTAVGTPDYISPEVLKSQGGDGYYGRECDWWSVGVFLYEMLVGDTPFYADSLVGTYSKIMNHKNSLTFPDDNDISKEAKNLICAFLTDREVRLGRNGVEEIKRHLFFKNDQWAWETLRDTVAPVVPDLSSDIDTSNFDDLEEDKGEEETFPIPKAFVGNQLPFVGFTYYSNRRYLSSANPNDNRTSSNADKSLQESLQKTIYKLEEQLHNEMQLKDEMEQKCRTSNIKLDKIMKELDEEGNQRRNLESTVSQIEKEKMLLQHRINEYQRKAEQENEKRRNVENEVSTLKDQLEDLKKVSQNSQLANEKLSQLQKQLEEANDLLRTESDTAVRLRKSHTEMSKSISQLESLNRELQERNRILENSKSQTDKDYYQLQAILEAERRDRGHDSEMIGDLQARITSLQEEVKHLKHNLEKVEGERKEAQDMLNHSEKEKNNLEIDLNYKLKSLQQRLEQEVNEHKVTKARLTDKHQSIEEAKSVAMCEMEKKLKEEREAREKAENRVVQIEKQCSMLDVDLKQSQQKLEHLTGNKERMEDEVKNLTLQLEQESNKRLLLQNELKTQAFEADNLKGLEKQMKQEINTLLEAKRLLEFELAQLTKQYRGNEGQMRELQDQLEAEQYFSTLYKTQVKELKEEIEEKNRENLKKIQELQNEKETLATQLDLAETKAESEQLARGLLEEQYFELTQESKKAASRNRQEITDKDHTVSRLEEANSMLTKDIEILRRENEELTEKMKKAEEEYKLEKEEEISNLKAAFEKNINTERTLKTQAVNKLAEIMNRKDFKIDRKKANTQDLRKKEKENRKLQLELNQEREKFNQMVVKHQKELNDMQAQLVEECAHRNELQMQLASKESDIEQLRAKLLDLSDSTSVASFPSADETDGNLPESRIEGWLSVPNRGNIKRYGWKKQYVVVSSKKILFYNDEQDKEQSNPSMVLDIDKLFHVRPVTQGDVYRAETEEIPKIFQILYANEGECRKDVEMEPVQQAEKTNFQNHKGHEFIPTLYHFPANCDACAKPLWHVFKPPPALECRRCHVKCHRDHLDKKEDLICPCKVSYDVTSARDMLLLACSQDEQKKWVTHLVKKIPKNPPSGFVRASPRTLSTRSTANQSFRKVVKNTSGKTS

As to `Oc1ccc(-c2nc(-c3ccc(F)cc3)c(-c3ccncc3)[nH]2)cc1`, the residual activity is 109% (inactive) in assay [1]; 90% in assay [2]; 111% in [3]; 86% in [4]; 24% in assay [5]; 14% in assay [6]. Also, the residual activity in assay [7] is 117%; in [8] it was 100%; in [9], 95%; in assay [10], 36%; in assay [11], 101%; in assay [12] it was 47%. In addition, the residual activity in assay [13] came out at 84%; in assay [14], 68%; in [15], 115%; in [16], 104%; in assay [17], 103%; in assay [18] it was 81%.

With `CCN(CC)CCCCN1c2ccccc2Oc2ccc(Cl)cc21`, the residual activity in assay [1] was 101% (inactive); in [2], 99%; in assay [19], 109%; in assay [20], 101%; in [3] it was 131%; in assay [4], 115%. Besides, the residual activity is 105% in [5]; 85% in assay [6]; 113% in assay [7]; 121% in assay [8]; 110% in [9]; 91% in assay [10]. Further, the residual activity in assay [11] turned out to be 108%; in assay [12] it was 117%; in assay [13], 105%; in assay [14], 91%; in assay [15], 100%; in assay [16] it was 101%. For the same compound, the residual activity in [17] and in assay [18] was 108% each time.

As to `CC(=O)c1ccc(N2CCOCC2)cc1O`, the residual activity in assay [1] is 90% (inactive); in assay [2] it was 92%; in [19] it was 106%; in [20], 95%; in assay [4] it was 103%; in assay [5] it was 95%. Further, the residual activity in [6] worked out at 81%; in [9] it was 92%; in [10] it was 87%; in assay [11], 99%; in assay [12], 109%; in assay [13] it was 91%. Moreover, the residual activity in [14] turned out to be 77%; in assay [15] it was 94%; in assay [16], 98%; in [17] it was 86%; in [18], 106%.

For `CO[C@H]1[C@@H](OC)C[C@H](C)[C@@H](OC)C2=CC(=O)C=C(NC(=O)/C(C)=C/C=C/[C@H](OC)[C@@H](OC(N)=O)/C(C)=C/[C@@H]1C)C2=O`, the residual activity was 99% (inactive) in assay [1]; 104% in assay [2]; 80% in assay [19]; 72% in assay [20]; 124% in assay [3]; 100% in [4]. Moreover, the residual activity in assay [5] was 93%; in [6], 96%; in assay [7], 121%; in [11] it was 108%; in assay [12] it was 106%; in [13], 85%. Moreover, the residual activity came out at 85% in [14]; 92% in assay [15]; 94% in assay [16]; 86% in [17]; 101% in [18].

`COc1cc2ncnc(Nc3ccc(NC(=O)c4ccccc4)cc3)c2cc1OC`: the residual activity was 102% (inactive) in assay [1]; 97% in [2]; 91% in assay [20]; 134% in [3]; 75% in assay [4]; 110% in assay [5]. Moreover, the residual activity in assay [6] was 77%; in [10], 82%; in assay [11], 56%; in assay [12] it was 12%; in assay [13], 87%; in [14] it was 74%. The residual activity in [15] was found to be 109%; in assay [16] it was 102%; in [17], 94%; in [18], 76%.

Turning to `Cc1cc2ncc(-c3ccccc3)nc2cc1C`, the residual activity in assay [1] was 87% (inactive); in assay [2] it was 92%; in assay [19], 108%; in assay [20] it was 97%; in [3] it was 126%; in assay [4], 101%. For the same compound, the residual activity was 108% in assay [5]; 82% in [6]; 100% in assay [9]; 94% in [10]; 96% in assay [11]; 104% in assay [12]. Further, the residual activity in assay [13] stood at 92%; in [14], 79%; in assay [15] it was 101%; in [16], 100%.

Take `Cc1cc(Nc2nc(-c3ccccc3)nc3ccccc23)n[nH]1`: the residual activity was 81% in [19]; 38% in assay [20]; 20% in assay [3]; 4% in assay [4]; 63% in assay [6]; 120% in assay [7]. Further, the residual activity in assay [8] worked out at 94%; in assay [10], 98%; in assay [11], 2%; in assay [12] it was 0%; in assay [13], 79%; in [14], 54%. The residual activity came to 40% in [16], 98% in assay [17] and 53% in [18].

Take `c1ccc2c(-c3ccncc3)c[nH]c2c1`: the residual activity in assay [1] is 91% (inactive); in assay [2], 94%; in [19] it was 48%; in assay [20] it was 16%; in [4], 93%; in [5], 87%. Further, the residual activity stood at 59% in assay [6]; 78% in assay [8]; 37% in assay [9]; 6% in [10]; 103% in assay [11]; 101% in assay [12]. For the same compound, the residual activity in [13] is 96%; in assay [14], 65%; in assay [15], 88%; in assay [16], 92%; in assay [17] it was 91%; in [18], 97%.

Source of the values: ChEMBL document CHEMBL2218924, “A broad activity screen in support of a chemogenomic map for kinase signalling research and drug discovery” (Biochem J, 2013).
